Hits are enriched below; roughly 9.4% of the tested compounds scored in any of these assays.
ELG1 repair inh – qHTS screen for small molecules that inhibit ELG1-dependent DNA repair in human embryonic kidney (HEK293T) cells expressing luciferase-tagged ELG1. 330,000 compounds, 2.3% hits. Potency, µM (doses to about 46.1 µM), for the others: at the highest dose activity change, negative = inhibition, actives largely listed as inhibitors. HEK293T ELG1-luciferase reporter, luminescence, 16 h; DNA damage induced by 5-fluorouridine; further: on the % scale 0 is the no-effect control and ±100 the full control effect; nearly all actives have a fitted effect of over 55% in size
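Cells (2,000 per well) received 5-fluorouridine plus test compound or DMSO and were incubated 16 hr at 37 °C, 5% CO2. Luciferase activity was read by luminescence 30 min after ONE-Glo addition; signal suppression marked inhibition of damage-induced ELG1 function.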
SMN2 splice enh – qHTS Assay for Enhancers of SMN2 Splice Variant Expression. HEK293 SMN2-luciferase splicing reporter, luminescence, 30-36 h. Potency, µM (titrated, usually from 46.1 µM), inactives show at the top dose activity change, positive = activation, hits mostly activators. 210,000 compounds, 2.8% hits. AID 1458, 2008; further: % of control where 0% means no effect; nearly all actives have a fitted effect of over 55% in size
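qHTS luciferase splicing reporter: luminescence rises when SMN2 exon 7 is included in transfected HEK293 cells. Compound exposure lasted 30-36 h at 37C, with 4.5 mM final sodium butyrate as control, followed by a ONE-Glo read.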
Rab9 prom act – qHTS Assay for Rab9 Promoter Activators; Huh7 Rab9 promoter-luciferase reporter, luminescence, 24 h; Potency, µM (highest dose often 9.22 µM), for the others: at the top dose activation, negative = inhibition, hits mostly activators; 320,000 compounds, 2.8% hits; AID 485297, 2010; further: % of control where 0% means no effect; nearly all actives have a fitted effect of over 60% in size
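Cells were plated at 1500 per well in reduced-serum medium with 10% FBS and left 2 h. Compound in DMSO was then added for 24 h at 37 °C. Reporter signal was read by luminescence after 10 min with luciferase detection reagent.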
NPC1 prom act – qHTS Assay for NPC1 Promoter Activators; Huh7 NPC1 promoter luciferase reporter, 24 h; Potency, µM (titrated, usually from 9.22 µM), for inactives: at the top dose activation, most hits filed as activators; 320,000 compounds, 2.4% hits; further: % of control where 0% means no effect; nearly all actives have a fitted effect of over 60% in size
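Cells: Huh7 expressing luciferase under the NPC1 promoter, 1500/well. Seeded 2 h, compound added, incubated 24 h at 37 °C. Luciferase reagent, 10 min ambient, then luminescence.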
ELG1 genotox – qHTS screen for small molecules that induce genotoxicity in human embryonic kidney (HEK293T) cells expressing luciferase-tagged ELG1. AID 504466, 2011. HEK293T ELG1-luciferase reporter, luminescence, 16 h. 330,000 compounds, 1.3% hits. Potency, µM (titrated, usually from 46 µM), for inactives: top-dose activity change, positive = activation, usual class: activators; further: % of control where 0% means no effect; nearly all actives have a fitted effect of over 60% in size
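Cells (2,000/well) expressing the ELG1-luciferase fusion are dosed by pin tool and kept 16 hr at 37 °C, 5% CO2. Signal comes from ONE-Glo luciferase reagent after 30 min at room temperature.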
FLuc modulator – qHTS profiling assay for firefly luciferase inhibitor/activator using purifed enzyme and Km concentrations of substrates (counterscreen for miR-21 project). AID 588342, 2011. Potency, µM (titrated, usually from 57.5 µM), without a hit: at the top dose activity change, negative = inhibition, actives largely listed as inhibitors. purified FLuc, Km substrates, luminescence inhibition. 360,000 compounds, 6.9% hits. Luciferin 4-monooxygenase (Photinus pyralis), P08659;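 further: plate controls were vehicle for no effect and reference inhibitor for full effect; nearly all actives have a fitted effect of over 55% in size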
Target sequence (P08659 whole entry, looked up): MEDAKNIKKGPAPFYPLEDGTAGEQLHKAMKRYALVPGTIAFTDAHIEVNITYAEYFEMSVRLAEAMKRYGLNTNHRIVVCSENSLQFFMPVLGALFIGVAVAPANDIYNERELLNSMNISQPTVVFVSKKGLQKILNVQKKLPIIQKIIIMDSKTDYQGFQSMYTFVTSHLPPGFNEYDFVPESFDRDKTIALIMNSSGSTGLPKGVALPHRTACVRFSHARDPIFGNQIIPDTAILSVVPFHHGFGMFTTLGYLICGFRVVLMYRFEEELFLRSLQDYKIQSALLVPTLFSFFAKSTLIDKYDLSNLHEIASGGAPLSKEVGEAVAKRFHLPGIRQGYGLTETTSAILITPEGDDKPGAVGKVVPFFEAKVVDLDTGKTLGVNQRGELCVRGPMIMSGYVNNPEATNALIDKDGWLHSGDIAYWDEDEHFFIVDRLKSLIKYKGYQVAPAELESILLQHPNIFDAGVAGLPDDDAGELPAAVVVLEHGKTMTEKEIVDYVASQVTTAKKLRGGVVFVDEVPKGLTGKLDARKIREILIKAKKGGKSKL
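Purified P. pyralis luciferase, 10 nM final, with Km-level 10 uM D-luciferin and 10 uM ATP in 50 mM Tris acetate pH 7.5, 10 mM Mg acetate, 0.01% Tween-20, 0.05% BSA; 6-point qHTS titration about 60 µM downward; luminescence read.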
An asterisk follows results filed as active; ? = inconclusive; · = not tested or not shown; [ ] = remark or other dose. The call rests on the fitted dose curve; in most records, active means well fitted curve in the direction sought with a large enough effect; inconclusive means small, poorly fitted or top-dose-only effect, or another doubt; inactive means no such curve, though single readings can be large; an effect the other way counts as inactive or inconclusive. Potency means the concentration at half of the fitted maximal effect.

SMILES	ELG1 repair inh	SMN2 splice enh	Rab9 prom act	NPC1 prom act	ELG1 genotox	FLuc modulator
Clc1ccc(OCCCn2ccnc2)c(Br)c1	?	-11%	-7%	-5%	0%	19µM*
Cc1ccc(CN(C)C(=O)c2cc(COc3ccc(F)cc3Cl)on2)o1	?	·	14%	14%	9%	21µM*
Cc1cccc(N2CCN(c3cc(C)nc4c(-c5ccc(Cl)cc5)c(C)nn34)CC2C)c1 (centres undefined)	·	·	·	·	·	1%
NC(=O)c1c(NC(=O)c2cccnc2)sc2c1CCCC2	?	-1%	?	?	?	?
CC(=O)Nc1nc(-c2ccc3c(c2)CCN3C(=O)C2CC2)c(C)s1	?	·	-1%	-4%	-25%	?
O=C1CN(C(=O)c2ccc(S(=O)(=O)N3CCCCC3)cc2)C(c2ccc(F)cc2)c2cc(Br)ccc2N1 (centres undefined)	·	-1%	·	·	·	-5%
Cc1csc2nc(COC(=O)c3ccccc3NC(=O)c3ccc(C(C)(C)C)cc3)cc(=O)n12	·	·	·	·	·	2.7µM*
Cc1c(C(C)(C)C)s/c(=N/S(=O)(=O)c2ccccc2)n1C	4%	·	2%	4%	2%	4%
O=C(O)CSc1ncnc2c1sc1nc(-c3ccccc3)c3c(c12)CCC3	8%	·	-1%	1%	4%	11µM*
CCOc1ccc(OCCSc2nc(N)cc(=O)[nH]2)cc1	?	·	15%	13%	4%	?
COc1ccc(OCC(=O)N/N=C(\C)c2ccc(-n3ccnc3)cc2)cc1	12%	-19%	-3%	1%	0%	6µM*
CCOC(=O)Cc1csc(NC(=O)COc2ccc(N(C)S(=O)(=O)c3ccc(C)cc3)cc2)n1	18µM*	-3%	-1%	1%	-4%	1%
CCOC(=O)c1[nH]c(C)c(C(=O)/C=C/c2ccc(C(=O)O)cc2)c1C	-4%	·	-3%	6%	22%	13µM*
O=C(Nc1ccc(C(=O)N2CCOCC2)cc1)Nc1cccc(Cl)c1	8%	?	30%	?	-1%	15µM*
COC(=O)c1cc2sc(C)cc2n1Cc1cccc(OC)c1	·	-13%	·	·	·	-11%
Cc1ccc(C(=O)OCCc2c(C)[nH]n(-c3ccccc3)c2=O)cc1	9%	-22%	2%	-4%	0%	13µM*
O=C(Nc1ccc(N2CCCC2)c(Cl)c1)c1ccc([N+](=O)[O-])o1	?	-53%	?	?	-18%	7.6µM*
CCOc1ccc(C(=O)Nc2ccc(N3CCN(C)CC3)cc2)cc1Br	?	-6%	-3%	28%	10%	6µM*
COc1ccc(Nc2nc3ccccc3nc2NS(=O)(=O)c2cccs2)cc1	-11%	-34%	-9%	-2%	-4%	?
CCc1ccc(C(=O)Nn2c(C)nc3ccccc3c2=O)cc1	3%	·	5%	4%	-3%	-13%
Cc1ccccc1NC(=O)CSc1nc2nccnc2c(=O)n1CCc1c[nH]c2ccccc12	·	·	·	·	·	2%
CCOc1ccc(N(CC(=O)Nc2ccc3c(c2)OCO3)S(=O)(=O)c2ccccc2)cc1	·	-21%	·	·	·	-7%
O=C(OCc1nc2ccccc2s1)c1cccc(S(=O)(=O)N2CCOCC2)c1	?	12%	9%	8%	?	8.5µM*
CCN1/C(=C/C=C/c2sc3ccccc3[n+]2CC)Sc2ccccc21	?	·	-45%	-40%	?	21µM*
CCOC(=O)C1=C(CS(=O)(=O)c2ccc(F)c(C)c2)NC(=O)NC1c1ccccc1OC (centres undefined)	·	16%	·	·	·	-6%
SMILES	ELG1 repair inh	SMN2 splice enh	Rab9 prom act	NPC1 prom act	ELG1 genotox	FLuc modulator
Cc1ccc(C)c(OCc2cc(C(=O)N3CCN(C(=O)c4ccco4)CC3)no2)c1	?	·	4.5µM*	3.2µM*	?	19µM*
Cc1ccc(-n2c(C)cc(/C=C3\SC(=O)NC3=O)c2C)cc1	?	·	0.71µM*	2.5µM*	?	2.7µM*
CCn1c(Cn2nnc(-c3ccccc3)n2)nnc1SCC(=O)Nc1ccc(N(C)C)cc1	-7%	·	-8%	-1%	-1%	3%
Cc1ccc(CSc2ccc(-c3ccc4c(c3)OCO4)nn2)cc1	?	26%	15%	3%	7%	-17%
O=c1cc(-c2cccs2)oc2ccc(Cl)cc12	?	·	3.2µM*	3.2µM*	?	4.8µM*
Cc1cc(C)c(NC(=O)Cn2c(=O)n(CC(=O)NCc3ccccc3Cl)c(=O)c3sccc32)c(C)c1	·	-6%	·	·	·	0%
CCC12CN3CC(C)(CN(C1)C3c1ccccc1C)C2=O (centres undefined)	·	14%	·	·	·	1%
COc1cc2nc(Cl)nc(N3CCN(C)CC3)c2cc1OC	6%	-11%	-1%	-2%	9%	-2%
O=C(NCc1cccs1)c1ccc(CSc2nc3cccnc3n2Cc2ccccc2)cc1	·	·	·	·	·	-14%
Cc1nc2oc3c(NCc4ccccc4)ncnc3c2c2c1COC(C)(C)C2	7.3µM*	4%	-1%	0%	-3%	-4%
CCN(CC(=O)NCc1ccc(Cl)cc1)C(=O)/C=C/c1ccc(Cl)c([N+](=O)[O-])c1	23%	·	2%	13%	-6%	9.5µM*
CCCCc1ccc(/C=C2\C(=O)c3ccccc3C(O)=C2C(=O)OCC)cc1	0%	8%	-2%	-1%	1%	11µM*
Cc1ccc2nc(SC(C)C(=O)N3CCOCC3)[nH]c2c1 (centres undefined)	?	20µM*	3.2µM*	2.5µM*	?	24µM*
COc1ccc(/C=C2\N=C(c3ccc(C)cc3)OC2=O)cc1	-10%	·	4%	-2%	0%	?
CCc1ccc2c(c1)c1nc(C)sc1n2CC	0%	-12%	3%	-6%	5%	19µM*
O=C(Nc1cccc([N+](=O)[O-])c1)c1[nH]ncc1Cl	?	11µM*	4µM*	3.2µM*	?	17µM*
CCCc1ccc2oc(C(=O)N(C)Cc3nccs3)c(C)c2c1	?	·	?	?	23µM*	15µM*
CCc1ccccc1N(c1nc(-c2ccc(OC)c(OC)c2)no1)c1nc(-c2ccc(OC)c(OC)c2)no1	·	-8%	·	·	·	-2%
Cc1ccc(-n2c(=O)c3c(c4cc(C)ccc4n3C)n(CC(=O)N3CCCC3)c2=O)cc1	·	·	·	·	·	-6%

Screening results deposited in PubChem by National Center for Advancing Translational Sciences (NCATS).
